The record followed here is PubChem BioAssay (Tox21).

Test [1] is described as follows: qHTS assay to identify small molecule antagonists of the estrogen related receptor signaling pathway with the pleiotropic PPARgamma coactivator (PGC) from Tox21 10K library - cell viability counter screen (AID 1224840; active = well fitted cell-killing curve with a large enough effect in the repeat runs, not every such curve was filed as active; also: nearly all actives have a fitted effect of over 40% in size). In short, it runs like this: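 Following seeding of 2,000 PGC/ERR cells/well and 6 hours' incubation, test compounds were delivered in DMSO. The plates then sat 17.5 hours at 37 C before a fluorogenic live-cell protease reagent (CellTiter-Fluor) was read after 30 min.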

A short description of test [2]: qHTS assay to identify small molecule agonists of the estrogen related receptor signaling pathway with the pleiotropic PPARgamma coactivator (PGC) from Tox21 10K library (AID 1224842). Also: nearly all actives have a fitted effect of over 15% in size. In short, it runs like this:
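PGC/ERR reporter cells (NTP line) were seeded 2,000 per well, rested 6 h at 37 C/5% CO2, then pin-dosed with compounds in DMSO for 18 h at 37 C; luciferase read by One-Glo luminescence after 30 min at room temperature.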
On the technique in general: In qHTS, concentration-response curves come from the screen itself.

Test [3] can be described thus: qHTS assay to identify small molecule agonists of the hypoxia (HIF-1) signaling pathway - cell viability counter screen (AID 1224844; calls by dose curve; also: nearly all actives have a fitted effect of over 50% in size). The method in brief:
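Cells (HRE-bla ME-180, 2,000 per well) sat 5 hrs at 37C, got compound for 17 hrs, were read for CCF4-AM FRET, and were finally lysed with CellTiter-Glo for a 30 min room-temperature luminescence read.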

A short description of test [4]: qHTS assay to identify small molecule agonists of H2AX (AID 1224845; active = well fitted activation curve with a large enough effect in the signal ratio in the repeat runs, not every such curve was filed as active; the % refers to the signal ratio). The method in brief:
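Wild-type CHO-K1 cells plated overnight, then exposed 3 hr at 37C to compounds at 15 concentrations (0.76% DMSO). Lysed, then HTRF anti-pH2AX(S139)-cryptate/anti-H2AX-d2 detection after 24 hr at room temperature; emissions 665 and 620 nm.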

Test [5] in a line: qHTS assay to identify small molecule agonists of the hypoxia (HIF-1) signaling pathway (AID 1224846; active = well fitted activation curve with a large enough effect in the signal ratio in the repeat runs, not every such curve was filed as active; the % refers to the signal ratio). In short, it runs like this: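 A low-serum medium (0.5% dialyzed FBS) holding 2,000 HRE-bla ME-180 cells per well is preincubated for 5 hrs, dosed with compounds by pintool, and kept a further 17 hrs at 37C, 5% CO2 before CCF4-AM FRET detection of beta-lactamase.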
Test [6] can be described thus: qHTS assay to identify small molecule agonists of H2AX - cell viability counter screen (AID 1224847; calls by dose curve; also: top concentration of the series differs between compounds; nearly all actives have a fitted effect of over 30% in size). The method in brief:
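Cells plated first: CHO-K1, 1000 per well in 10% FBS medium, incubated overnight at 37C. Then 15-point compound titration added (final DMSO 0.76%) for 3 hr. Finally CellTiter-Glo added and luminescence read.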

The nature of test [7]: qHTS assay to identify small molecule antagonists of the estrogen related receptor (ERR) signaling pathway from Tox21 library (AID 1224848). Also: nearly all actives have a fitted effect of over 50% in size. Also: potency is read from the fitted curve at half-maximal effect. The method in brief:
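Screening used an ERR reporter line supplied by NTP, exposed for 18 h at 37 C to library compounds delivered in DMSO. Signal was luciferase luminescence developed with ONE-Glo at room temperature for 30 min.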

A short description of test [8]: qHTS assay to identify small molecule agonists of the estrogen related receptor (ERR) signaling pathway from Tox21 library (AID 1224849; calls by dose curve; also: nearly all actives have a fitted effect of over 15% in size). The method in brief:
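Screening used an NTP-provided ERR luciferase cell line. Compounds in DMSO were added 6 h after seeding and left 18 h at 37 C before a 30 min ONE-Glo step and luminescence reading.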

Test [9] is described as follows: qHTS RealTime-Glo MT Cell Viability Assay in HepG2 cells - 24 hour (AID 1224867). Also: nearly all actives have a fitted effect of over 50% in size. The method in brief: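 Luminescence read-out: viable HepG2 cells reduce a prosubstrate to a NanoLuc substrate, giving a signal proportional to live cell number. Reads taken at 0, 8, 16, 24, 32 and 40 h of compound exposure at 37 C.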
The nature of test [10]: qHTS RealTime-Glo MT Cell Viability Assay in HEK293 cells - 32 hour (AID 1224868). Also: nearly all actives have a fitted effect of over 50% in size. Also: potency is read from the fitted curve at half-maximal effect. As to activity change, negative = cytotoxic: top concentration of the series differs between compounds. In short, it runs like this: (§1)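 Nonlytic real-time viability readout: viable cells convert prosubstrate to NanoLuc substrate, giving luminescence proportional to live cell number. HEK293, 600 cells/well, compound added after 5 h, continuous culture at 37 C.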
The nature of test [11]: A CellTox Green Cytotoxicity Assay to monitor cytotoxicity in HEK293 cells - 0 hour (AID 1224869). Also: nearly all actives have a fitted effect of over 50% in size. In short, it runs like this: (§2)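 Fluorescence intensity, read at 0, 8, 16, 24, 32 and 40 h of compound treatment, reflected dye binding to DNA of dead HEK293 cells; compounds (23 nL, DMSO) were added 5 h after plating cells with reagent.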
Test [12] is described as follows: qHTS RealTime-Glo MT Cell Viability Assay in HepG2 cells - 40 hour (AID 1224870). Also: nearly all actives have a fitted effect of over 50% in size. In short, it runs like this:
(§3)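 HepG2 cells mixed with RealTime-Glo MT reagents (NanoLuc plus cell-permeant prosubstrate) were seeded at 600 cells/well, incubated 5 h at 37 C/5% CO2, then pinned with compounds in DMSO; nonlytic luminescence tracked viability during 40 h treatment.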

Test [13] can be described thus: A CellTox Green Cytotoxicity Assay to monitor cytotoxicity in HEK293 cells - 40 hour (AID 1224871). Also: nearly all actives have a fitted effect of over 45% in size. The method in brief:
as §2

Test [14] can be described thus: qHTS RealTime-Glo MT Cell Viability Assay in HEK293 cells - 16 hour (AID 1224872). Also: nearly all actives have a fitted effect of over 50% in size. Also: potency is read from the fitted curve at half-maximal effect. As to activity change, negative = cytotoxicity: top concentration of the series differs between compounds. In short, it runs like this: as §1
Test [15] can be described thus: qHTS RealTime-Glo MT Cell Viability Assay in HepG2 cells - 8 hour (AID 1224873). Also: nearly all actives have a fitted effect of over 55% in size. In short, it runs like this:
as §3

A short description of test [16]: qHTS RealTime-Glo MT Cell Viability Assay in HEK293 cells - 40 hour (AID 1224874). Also: nearly all actives have a fitted effect of over 50% in size. Also: potency is read from the fitted curve at half-maximal effect. Particulars: RealTime-Glo luminescence; max response: stronger effect = lower value. In short, it runs like this:
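Viable HEK293 cells reduce a cell-permeant prosubstrate; the product diffuses out and is consumed by NanoLuc in the medium to give light. Compounds went in after a 5 h incubation and plates were read over the treatment course.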

The target of test [17] is Thyrotropin receptor (Homo sapiens) (UniProt P16473). The experiment in a line: qHTS assay to identify small molecule agonists of the thyroid stimulating hormone receptor (TSHR) signaling pathway (AID 1224843; calls by dose curve; also: nearly all actives have a fitted effect of over 45% in size). The method in brief: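 Cell line HEK293 with TSHR; density 800/well. Exposure 30 min RT. Readout HTRF cAMP (cAMP-d2/anti-cAMP-cryptate), 1 h RT before reading.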
Thyrotropin receptor (Homo sapiens), sequence (P16473 whole entry, looked up): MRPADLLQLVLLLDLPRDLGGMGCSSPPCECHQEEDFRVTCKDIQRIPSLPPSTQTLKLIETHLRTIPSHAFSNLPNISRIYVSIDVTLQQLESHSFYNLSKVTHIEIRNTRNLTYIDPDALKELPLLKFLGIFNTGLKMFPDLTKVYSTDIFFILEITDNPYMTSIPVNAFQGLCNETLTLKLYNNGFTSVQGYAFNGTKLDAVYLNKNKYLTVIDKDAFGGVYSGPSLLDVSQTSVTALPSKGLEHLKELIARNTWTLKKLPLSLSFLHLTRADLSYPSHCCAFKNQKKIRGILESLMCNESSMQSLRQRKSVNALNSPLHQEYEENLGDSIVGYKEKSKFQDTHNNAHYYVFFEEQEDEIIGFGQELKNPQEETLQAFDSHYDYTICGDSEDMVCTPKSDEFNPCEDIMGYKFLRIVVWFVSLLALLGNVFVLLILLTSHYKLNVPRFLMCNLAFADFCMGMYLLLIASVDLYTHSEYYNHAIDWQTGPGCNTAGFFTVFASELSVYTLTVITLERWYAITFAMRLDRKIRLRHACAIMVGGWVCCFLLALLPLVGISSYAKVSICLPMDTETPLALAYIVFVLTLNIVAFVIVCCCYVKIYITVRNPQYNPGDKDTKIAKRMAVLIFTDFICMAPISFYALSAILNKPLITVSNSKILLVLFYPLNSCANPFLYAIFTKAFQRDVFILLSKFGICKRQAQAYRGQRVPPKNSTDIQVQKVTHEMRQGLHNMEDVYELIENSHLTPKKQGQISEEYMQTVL

Test [18] can be described thus: A CellTox Green Cytotoxicity Assay to monitor cytotoxicity in HEK293 cells - 24 hour (AID 1224875). Also: series mostly up to about 77 µM; nearly all actives have a fitted effect of over 45% in size. The method in brief:
as §2

A short description of test [19]: qHTS assay to identify small molecule antagonists of the estrogen related receptor signaling pathway with the pleiotropic PPARgamma coactivator (PGC) from Tox21 10K library (AID 1224841; call rule not given here). In short, it runs like this:
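qHTS antagonist format: PGC/ERR cells, 2k/well, compound in DMSO by pin transfer after 6 h attachment, 18 h treatment at 37 C, One-Glo luminescence read at 30 min.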

Values without a mark were called inactive. Inconclusive results are not listed. Active and inactive are the calls of the source. Unless noted, calls follow the shape of the dose curve; as a rule, active = well fitted curve in the direction sought with a large enough effect in the repeat runs; inconclusive = weak or mixed curves; inactive = no such curve, though single readings can be large; an effect the other way counts as inactive or inconclusive.
% is scaled to controls: 0 for no effect and ±100 for the full control effect.

On to `Cn1c(=O)c2c(ncn2CC2OCCO2)n(C)c1=O`, for which the compound was called inactive in test [1], in test [2], in test [3], in test [4], in test [5] and in test [8]. The call in test [9], in test [12] and in test [15] was inactive. The Potency entry in test [6], in [7], in test [10], in test [11], in test [13] and in test [14] was “inactive” in each case. Also, the max response in [16] was 7.08%.

As to `C1=CCC(c2ccccc2)CC1` (configuration not stated), the outcome in test [1], in [2], in test [17], in test [3], in test [4] and in test [5] was inactive. Also, the result in [8], in test [9] and in test [15] was inactive. In addition, the Potency result in [6], in test [7], in test [10], in test [11], in test [13] and in [14] was “inactive” each time. Further, the Potency entry in test [18] was “inactive”. Further, the max response in [16] was 4.33%.

On to `Cc1ncc([N+](=O)[O-])n1CC(O)CCl` (configuration not stated), for which the result in test [1], in test [2], in test [17], in test [3], in test [4] and in test [8] was inactive. For the same compound, the outcome in test [9], in test [12] and in test [15] was inactive. The Potency entry in test [6], in test [7], in test [10], in test [11], in [13] and in test [14] was “inactive” in each case. Besides, the Potency entry in test [18] was “inactive”. For the same compound, the max response in test [16] is 3.64%.

`Cc1nc2n(c(=O)c1CCN1CCC(C(=O)c3ccc(F)cc3)CC1)CCS2`: the result in test [1], in test [2], in test [17], in [3], in test [4] and in test [5] was inactive. Moreover, the compound was classed as inactive in [8], in test [9], in test [12] and in [15]. Further, the Potency result in test [6], in test [11], in test [13] and in [18] was “inactive” in each case. The Potency in [7] was 11.9 µM (active); in test [10], 5.35 µM (active); in test [14], 9.52 µM (active); in test [16] it was 6.01 µM (active).

As to `CC(C)C(=O)c1ccccc1`, the compound was called inactive in test [1], in test [2], in test [17], in [3], in [4] and in [5]. Besides, the compound was classed as inactive in test [8], in [9], in test [12] and in test [15]. Also, the Potency entry in test [6], in test [7], in test [10], in [11], in [13] and in test [14] was “inactive” each time. Further, in [18], the Potency entry is “inactive”. In addition, the max response in test [16] is -17.8%.

`CCC1COC(=O)O1` (configuration not stated): the result in test [1], in test [2], in test [17], in [3], in test [4] and in test [5] was inactive. For the same compound, the outcome in test [8], in test [9], in test [12] and in test [15] was inactive. Besides, the Potency result in [6], in [7], in test [10], in test [11], in [13] and in test [14] was “inactive” throughout. Moreover, the Potency entry in test [18] was “inactive”. For the same compound, in [16], the max response is -0.285%.

Take `CCCCCCCCCCCCCCCCI`: the viability change, negative = cytotoxic in [1] was -0.222% [at 19 µM]; in test [15], -19.7% [at 15.8 µM]. Further, the activity, negative = inhibition in test [19] is -7.26% [at 19 µM]; in test [7], 4.33% [at 19 µM]. For the same compound, the activation was -1.58% [at 19 µM] in [2], -19.7% [at 19 µM] in [17] and 0.543% [at 15.8 µM] in test [5]. Also, the activation (H2AX phosphorylation) in test [4] was 0.0964% [at 31.6 µM]. In addition, the activity change, negative = cytotoxicity in test [6] is -0.0372% [at 31.6 µM]; in test [9], -1.23% [at 15.8 µM]; in test [14] it was -6.59% [at 15.8 µM]. The activity change, positive = activation in test [8] was 2.23% [at 19 µM]. Besides, the activity change, negative = cytotoxic was -10.5% [at 15.8 µM] in test [10] and 17.3% [at 15.8 µM] in test [12]. The cytotoxicity in test [11] is 0.206% [at 15.8 µM]. Moreover, the cytotoxicity increase in [13] is -8.08% [at 15.8 µM]. In addition, the max response in [16] was -10.6%. Further, in test [18], the activity change is -5.96% [at 15.8 µM, stronger effect = higher value].
